# From PubChem BioAssay (EPA / NIEHS)
# Results filed as inconclusive are left out. The source made the active and inactive calls. How the source made its calls, unless noted: active means hit-call score of the fitted dose curve at least 0.9, where 1 is the maximum; inactive means score below 0.9.
# Key:
# [1] = CCTE_Mundy_HCI_Cortical_NOG_NeuriteLength: CCTE's Neurite Outgrowth Assay in rat cortical cells for Neurite Length, Mundy Lab (AID 2284213);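 on AC50: neurites imaged about 48 to 50 h after chemical exposure began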
# How it was run: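 Neurite length was read by high-content imaging of βIII-tubulin-labelled neurites in rat primary cortical cultures. Activity was fitted relative to DMSO.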
# [2] = CCTE_Mundy_HCI_Cortical_Synap_Neur_Matur_NeuriteLength: CCTE's Synaptogenesis and Neurite Maturation Assay in rat cortical cells for Neurite Length, Mundy Lab (AID 2284214)
# Method: (§1) CCTE_Mundy_HCI_Cortical_Synap&Neurite_Matur is a multiplexed, cell-based-readout assay that uses rat primary cortical cells with measurements taken at 288.33 hours after chemical dosing in a microplate: 96-well plate.CCTE_Mundy_HCI_Cortical_Synap_Neur_Matur_NeuriteLength is one of eight components of the CCTE_Mundy_HCI_Cortical_Synap&Neurite_Matur assay. It measures synaptogenesis and neurite maturation related to neurite length using High Content Imaging of fluorescently labelled markers.[…] Using a type of morphology reporter, loss -of-signal activity can be used to understand developmental effects.
# (§2) Cells are plated onto 96 well plates and allowed 2 hr for attachment to the substrate. At days in vitro (DIV) 5, Cytosine Arabinoside (AraC) is added to arrest glial cell growth. Chemicals are dosed and a media change is performed at DIV 7 of differentiation and is continued through DIV 12 when the experiment is terminated. Cells are fixed with […] and Hoechst Dye. Cells are stained using Millipore Mouse anti-MAP2MAB3418 (1:800) and Millipore Rabbit anti-Synaptophysinsc-1750 (1:250) primary antibodies and Alexa Fluor-488 goat anti-mouse and AlexaFluor-546 goat anti-rabbit secondary antibodies to label neuronal cell nuclei, synapses and neurites. A Cellomics ArrayScan VTi HCS Reader is used for automated image acquisition and analysis of neurite outgrowth.
# [3] = CCTE_Mundy_HCI_Cortical_Synap_Neur_Matur_NeuriteSpotCountPerNeuron: CCTE's Synaptogenesis and Neurite Maturation Assay in rat cortical cells for Neurite Spot Count per Neuron Count, Mundy Lab (AID 2284215)
# Method: as §1, with “plate.CCTE_Mundy_HCI_Cortical_Synap_Neur_Matur_NeuriteSpotCountPerNeuron” for “plate.CCTE_Mundy_HCI_Cortical_Synap_Neur_Matur_NeuriteLength”, “number of neurite-associated synapses (synaptophysin puncta) per neuron” for “neurite length”
# as §2
# [4] = TAMU_PeakParms_SingleDonor1434_Chronotropy: Texas A&M University (TAMU) 1.5-hr Human Induced Pluripotent Stem Cell (iPSC)-derived Cardiomyocytes Calcium (Ca+2) Flux Assay for Cardiotoxicity: Chronotropy (changes in peak frequency) (AID 2284217); settings: actives raise or lower the signal
# How it was run: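 Beat rate, as mean Ca2+-flux peak frequency, was read from donor 1434 iPSC cardiomyocytes 90 min after exposure to 0.2–100 uM test chemical (0.5% DMSO). Wells that stopped beating were excluded; EC05 from bidirectional DMSO-referenced fitting.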
# [5] = CCTE_Mundy_HCI_Cortical_Synap_Neur_Matur_SynapseCount: CCTE's Synaptogenesis and Neurite Maturation Assay in rat cortical cells for Synapse Count, Mundy Lab (AID 2284218)
# Method: as §1, with “plate.CCTE_Mundy_HCI_Cortical_Synap_Neur_Matur_SynapseCount” for “plate.CCTE_Mundy_HCI_Cortical_Synap_Neur_Matur_NeuriteLength”, “number of synapses per neuron” for “neurite length”
# as §2
# [6] = CCTE_Mundy_HCI_hN2_NOG_NeuriteCount: CCTE's Neurite Outgrowth Assay in human hN2 cells for Neurite Count, Mundy Lab (AID 2284219; active means hit-call score of the fitted dose curve at least 0.9, where 1 is the maximum)
# How it was run: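 In this morphology assay, hNP1-derived neurons received test chemical 2 h post-plating and were fixed two days later in warm paraformaldehyde/sucrose containing Hoechst 33342. Neurites, labelled by rabbit anti-βIII-tubulin (1:800) and Alexa Fluor-488 (1:500), were counted automatically.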
# [7] = CCTE_Mundy_HCI_hN2_NOG_NeuriteLength: CCTE's Neurite Outgrowth Assay in human hN2 cells for Neurite Length, Mundy Lab (AID 2284220; active means hit-call score of the fitted dose curve at least 0.9, where 1 is the maximum)
# How it was run: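 Read-out is neurite length from high-content imaging of βIII-tubulin/Alexa Fluor-488-labelled neurons, referenced to DMSO controls.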
# [8] = CCTE_Mundy_HCI_Cortical_Synap_Neur_Matur_CellBodySpotCount: CCTE's Synaptogenesis and Neurite Maturation Assay in rat cortical cells for Cell Body Spot Count, Mundy Lab (AID 2284223)
# How it was run: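 Read-out: cell body-associated synaptophysin puncta per neuron, imaged after MAP2, synaptophysin and Hoechst staining. Rat cortical cells, AraC DIV 5, chemical dosing DIV 7, fixation DIV 12. Activity fitted in positive direction relative to DMSO baseline.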
# [9] = CCTE_Mundy_HCI_hN2_NOG_NeuronCount: CCTE's Neurite Outgrowth Assay in human hN2 cells for Neuron Count, Mundy Lab (AID 2284221; active means hit-call score of the fitted dose curve at least 0.9, where 1 is the maximum)
# How it was run: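 Read-out is the number of betaIII-tubulin-positive neurons imaged by automated high-content analysis, with DMSO as negative control.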
# [10] = CCTE_Mundy_HCI_Cortical_Synap_Neur_Matur_NeuriteCount: CCTE's Synaptogenesis and Neurite Maturation Assay in rat cortical cells for Neurite Count, Mundy Lab (AID 2284222);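 on outcome: exposure from day 7 to day 12 in vitro with readout at day 12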
# How it was run: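 Rat cortical neurons, 96-well; AraC DIV 5; chemical + media change DIV 7; end DIV 12. Fix PFA/Hoechst, anti-MAP2 + anti-synaptophysin IF. HCI neurite count vs DMSO baseline.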
structure (smiles),measurement,setting,value
CC(=O)Nc1ccc(O)cc1,outcome,[1],inactive
same,outcome,[2],inactive
same,outcome,[3],inactive
same,outcome,[4],inactive
same,outcome,[5],inactive
same,outcome,[6],inactive
same,outcome,[7],inactive
same,outcome,[8],inactive
Nc1ccn([C@@H]2O[C@H](CO)[C@@H](O)C2O)c(=O)n1 (some centres not stated),AC50,[1],5.88 µM (active)
same,AC50,[2],17.1 µM (active)
same,AC50,[3],15.9 µM (active)
same,AC50,[5],16 µM (active)
same,outcome,[6],inactive
same,outcome,[7],inactive
same,AC50,[9],1.47 µM (active)
same,outcome,[8],inactive
O=C1NS(=O)(=O)c2ccccc21,outcome,[1],inactive
same,outcome,[2],inactive
same,outcome,[3],inactive
same,outcome,[4],inactive
same,outcome,[5],inactive
same,outcome,[6],inactive
same,outcome,[7],inactive
same,outcome,[8],inactive
CN(Cc1cnc2nc(N)nc(N)c2n1)c1ccc(C(=O)N[C@@H](CCC(=O)O)C(=O)O)cc1,outcome,[1],inactive
same,AC50,[2],0.0328 µM (active)
same,outcome,[3],inactive
same,outcome,[5],inactive
same,outcome,[6],inactive
same,outcome,[7],inactive
same,outcome,[9],inactive
same,outcome,[10],inactive
same,outcome,[8],inactive
O=C(CCCN1CCC(O)(c2ccc(Cl)cc2)CC1)c1ccc(F)cc1,AC50,[1],6.16 µM (active)
same,AC50,[2],21.2 µM (active)
same,AC50,[3],17.8 µM (active)
same,AC50,[5],18.4 µM (active)
same,AC50,[6],37.9 µM (active)
same,AC50,[7],22.4 µM (active)
same,AC50,[9],20.3 µM (active)
same,outcome,[8],inactive
CC(C)c1c(C(=O)Nc2ccccc2)c(-c2ccccc2)c(-c2ccc(F)cc2)n1CC[C@@H](O)C[C@@H](O)CC(=O)O,AC50,[1],0.145 µM (active)
same,AC50,[2],2.82 µM (active)
same,AC50,[3],3.05 µM (active)
same,AC50,[5],3.58 µM (active)
same,AC50,[10],3.35 µM (active)
same,AC50,[8],4.68 µM (active)
